From PubChem BioAssay AID602350 (Broad Institute, 2012)
Entries with a potency or affinity are not part of this list. The source made the active and inactive calls.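 How the source made its calls: active means absorbance falls by 30% or more versus neutral controls, with a potency fitted within twice the top valid dose; inconclusive means no clear call, values can overlap the other calls; inactive means change opposite to expected direction, plus the rest.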

Target: Protein disulfide-isomerase (Homo sapiens) (UniProt P07237)
Assay: PDI inhibitors, insulin aggregation turbidity, dose response, biochemical, absorbance, cherry-picked samples (AID 602350)
Conditions: recombinant PDI insulin aggregation, absorbance 650 nm, 90 min; series mostly up to 19.5 µM

Chain of Protein disulfide-isomerase (Homo sapiens) (P07237 whole entry, looked up): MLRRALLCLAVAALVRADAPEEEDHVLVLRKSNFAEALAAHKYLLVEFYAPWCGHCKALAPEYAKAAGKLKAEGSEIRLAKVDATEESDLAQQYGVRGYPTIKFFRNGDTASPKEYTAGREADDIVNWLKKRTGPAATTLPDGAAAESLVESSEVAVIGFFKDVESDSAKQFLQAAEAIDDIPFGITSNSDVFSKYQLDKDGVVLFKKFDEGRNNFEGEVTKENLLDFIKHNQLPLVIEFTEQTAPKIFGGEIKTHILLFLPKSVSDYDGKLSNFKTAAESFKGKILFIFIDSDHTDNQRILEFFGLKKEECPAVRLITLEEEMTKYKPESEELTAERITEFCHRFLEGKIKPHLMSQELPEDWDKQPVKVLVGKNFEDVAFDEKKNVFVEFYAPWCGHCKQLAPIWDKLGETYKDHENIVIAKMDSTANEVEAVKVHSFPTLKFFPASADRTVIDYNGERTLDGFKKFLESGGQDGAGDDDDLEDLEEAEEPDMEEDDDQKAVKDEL

outcome, inactive:
COc1ccc(C2c3ccc(O)cc3Oc3ncn(CCCO)c(=N)c32)cc1 (centres undefined)
O=C(NC(Cc1c[nH]c2ccccc12)C(=O)N/N=C/c1cccnc1)c1cccs1 (centres undefined)
Cc1ccc(N2CC(C(=O)Nc3nc4ccc(S(C)(=O)=O)cc4s3)CC2=O)cc1 (centres undefined)
CCOc1ccc2[nH]c(=O)c(CN(CCO)C(=O)CC)cc2c1
CC(=O)OC1CCC2C3CCC4=C(CC(F)C(=O)C4)C3CCC12C (centres undefined)
O=C1CCC(=O)N1c1nc2nc(-c3ccccc3)cc(-c3ccccc3)n2n1
COc1cc2c(cc1OC)C(C)N(CC(=O)Nc1ccc(S(=O)(=O)N3CCCC3)cc1)CC2 (centres undefined)
O=C1C[C@H](c2ccc(O)cc2)Oc2cc(O[C@@H]3O[C@H](CO)[C@@H](O)[C@H](O)[C@H]3O)cc(O[C@@H]3O[C@H](CO)[C@@H](O)[C@H](O)[C@H]3O)c21
CCCCn1c(SCC(=O)Nc2ccc(C)c(S(=O)(=O)N3CCOCC3)c2)nnc1C(CC)N(C)C (centres undefined)
CC(C)N1CCCC(C)(C(=O)Nc2nc3ccccc3n2C)C1 (centres undefined)
C[C@@H]1CN([C@H](C)CO)C(=O)Cc2cc(NC(=O)Nc3ccccc3)ccc2O[C@@H]1CN(C)Cc1ccccc1
Cc1cc(C)cc(OCC(=O)Nc2ccccc2C(=O)N2CCOCC2)c1
O=C1NC[C@H](Cc2ccccc2)N(C[C@H]2CCCN2C[C@H](Cc2ccccc2)N2C[C@H](Cc3ccc(O)cc3)N(CC3CCCCCC3)C(=O)C2=O)C1=O
CN(C)c1ccc(C2(O)C(=O)c3ccccc3C2=O)cc1
CC(=O)C1=C(O)C(=O)N(CCc2c[nH]c3ccccc23)C1c1cccc(O)c1 (centres undefined)
Cc1ccc2c(c1)Oc1ccc(NC(=O)CCl)cc1C(=O)N2
O=C(NCCc1c[nH]c2ccccc12)/C(=C\c1cccnc1)NC(=O)c1ccccc1Br
CCOC(=O)c1c(CN2CCN(Cc3ccccc3)CC2)n(C)c2cc(Br)c(OC)cc12
Cc1noc(C)c1S(=O)(=O)Nc1ccc2c(c1)CC(=O)N([C@H](C)CO)C[C@@H](C)[C@@H](CN(C)S(=O)(=O)c1ccc(F)cc1)O2
N#Cc1c(NCCCO)nc(-c2ccco2)c2c1CCCC2
CC(=O)c1ccc(NC(=O)c2cc(Cl)nc3ccccc23)cc1
O=C(NCc1ccncc1)Nc1cc(Cl)ccc1Cl
O=C1[C@@H]2C(Cc3ccc(O)cc3)NC3(C(=O)Nc4ccc(F)cc43)[C@@H]2C(=O)N1c1ccccc1 (some centres undefined)
CC1(C(=O)Nc2ccc3c(c2)OCCO3)CCN1C(=O)C1(c2ccc(Cl)cc2)CC1 (centres undefined)
CCOc1ncccc1C(=O)OCC(=O)Nc1ccc(C(C)C)cc1
CCOc1ccc(NC(=O)CCc2nnc3ccc(N4CCN(C)CC4)nn23)cc1
CCOC(=O)c1c(CN2CCOCC2)n(-c2ccccc2)c2cc(Br)c(O)cc12
O=C(/C=C/c1ccccc1)Nc1scc(-c2ccccc2)c1C(=O)O
CCOC(=O)c1c(CN2CCOCC2)n(-c2ccccc2)c2cc(Br)c(OC)cc12
O=C(NCc1ccccc1CN1CCCC1)c1cc2ccccc2o1
COc1ccc(N(CC(=O)NCCSC2CCCCC2)S(=O)(=O)c2ccccc2)c(OC)c1
COc1ccc(Oc2ccc(/C=C/C(=O)c3ccc(O)cc3)cc2[N+](=O)[O-])cc1
C[C@@H]1CN([C@@H](C)CO)C(=O)Cc2cc(NC(=O)Nc3ccccc3)ccc2O[C@@H]1CN(C)Cc1ccccc1
C[C@@H]1CN([C@H](C)CO)C(=O)c2cc(NC(=O)Cc3cn(C)c4ccccc34)ccc2O[C@@H]1CN(C)S(=O)(=O)c1ccc(F)cc1
O=S(=O)(Nc1ccc(C(O)(C(F)(F)F)C(F)(F)F)cc1)c1ccc(Cl)c2nonc12
CC(OC(=O)c1cccc(S(=O)(=O)N(C)C)c1)C(=O)NCC(=O)Nc1ccc(F)c(F)c1F (centres undefined)
CNC[C@@H]1Oc2c(NS(C)(=O)=O)cccc2C(=O)N([C@@H](C)CO)C[C@H]1C
S=C(NCCN1CCOCC1)Nc1ccc(Br)cc1
CC(C)Oc1cccc(C(=O)NC(=S)Nc2cccc(NC(=O)c3ccccc3Cl)c2)c1
